# Laboratory results taken from the supplement of paper PMC13380429.
# How the values were obtained:
# [1] = test system: Vero E6 infected with SARS-CoV-2; experiment: morphology score (similarity to uninfected cells); higher = more like uninfected cells; conditions: 24 h
# [2] = test system: Vero E6 infected with SARS-CoV-2; experiment: SARS-CoV-2 infection rate relative to infected DMSO; higher = more infection, active = 60 or less; conditions: 24 h
SMILES,morphology score [1],SARS-CoV-2 infection rate [2]
O=C(O)CCCC[C@@H]1SC[C@@H]2NC(=O)N[C@@H]21 [biotin] (10 µM),-0.0202,108% (inactive)
O=c1cc[nH]c(=S)[nH]1 [2-thiouracil] (10 µM),0.0168,108% (inactive)
CC(=O)Nc1nc2c(Oc3cc(-c4ccc(C(F)(F)F)cc4)ncn3)cccc2s1 (10 µM),0.163,108% (inactive)
CN1CCN2c3c(cccc31)[C@@H]1CN(CCCC(=O)c3ccc(F)cc3)CC[C@@H]12 [lumateperone] (10 µM),0.348,86% (inactive)
NC(=O)c1cnc2[nH]ccc2c1N[C@@H]1[C@@H]2CC3C[C@H]1C[C@@](O)(C3)C2 (10 µM),0.174,106% (inactive)
CC(C)(C)NCC(O)COc1cccc2[nH]c(C#N)cc12 (centres undefined) [cyanopindolol] (10 µM),-0.0665,107% (inactive)
CN(C)CCCO[C@@H]1[C@H]2OC(C)(C)O[C@H]2O[C@@H]1[C@H](O)CO [amiprilose] (10 µM),-0.0292,104% (inactive)
CCCCOc1ccc(OCCCN2CCOCC2)cc1 [pramoxine] (10 µM),-0.0144,106% (inactive)
OC[C@H]1O[C@@H](c2ccc(Cl)c(Cc3ccc(O[C@H]4CCOC4)cc3)c2)[C@H](O)[C@@H](O)[C@@H]1O [empagliflozin] (10 µM),-0.159,106% (inactive)
N[C@H](Cc1cc(I)c(Oc2ccc(O)c(I)c2)c(I)c1)C(=O)O [liothyronine-(isomer)] (10 µM),0.127,106% (inactive)
CCCCC(=O)OCC(=O)[C@]1(O)Cc2c(O)c3c(c(O)c2[C@@H](O[C@H]2C[C@H](NC(=O)C(F)(F)F)[C@H](O)[C@H](C)O2)C1)C(=O)c1c(OC)cccc1C3=O [valrubicin] (0.833333 µM),0.122,97% (inactive)
C[C@H](NC(=O)/C(C#N)=C/c1cccc(Br)n1)c1ccccc1 (0.833333 µM),-0.0278,118% (inactive)
COc1ccccc1N1CCN(CC(O)COc2cc(OC)c(OC)c(OC)c2)CC1 (centres undefined) [enciprazine] (10 µM),0.0687,110% (inactive)
NC(=O)NCCN1CCN(c2cccc(C(F)(F)F)c2)CC1 [fluprazine] (10 µM),0.0715,106% (inactive)
O=C(O)c1cc(/N=N/c2ccc(O)c(C(=O)O)c2)ccc1O [olsalazine] (10 µM),0.062,104% (inactive)
NS(=O)(=O)c1cccc2c1c([N+](=O)[O-])cc1nc(O)c(O)nc12 (10 µM),-0.0523,104% (inactive)

SMILES,morphology score [1],SARS-CoV-2 infection rate [2]
CN[C@H](CC(C)C)C(=O)N[C@H]1C(=O)N[C@@H](CC(N)=O)C(=O)N[C@H]2C(=O)N[C@H]3C(=O)N[C@H](C(=O)N[C@H](C(=O)O)c4cc(O)cc(O)c4-c4cc3ccc4O)[C@H](O[C@H]3C[C@](C)(N)[C@@H](O)[C@H](C)O3)c3ccc(c(Cl)c3)Oc3cc2cc(c3O[C@@H]2O[C@H](CO)[C@@H](O)[C@H](O)[C@H]2O[C@H]2C[C@](C)(NCc3ccc(-c4ccc(Cl)cc4)cc3)[C@@H](O)[C@H](C)O2)Oc2ccc(cc2Cl)[C@H]1O [oritavancin] (10 µM),0.0399,92% (inactive)
CCCC(C)(COC(N)=O)COC(=O)NC(C)C (centres undefined) (10 µM),-0.33,116% (inactive)
Oc1cc2c(c(Cl)c1O)CCNCC2c1ccccc1 (centres undefined) (10 µM),0.16,97.5% (inactive)
COc1ccc2c(c1)CN(C)CC2c1ccc(Cl)c(Cl)c1 (centres undefined) [diclofensine] (10 µM),0.0249,106% (inactive)
CC(=O)N[C@H]1[C@H]([C@H](O)[C@H](O)CO)OC(C(=O)O)=C[C@@H]1NC(=N)N [zanamivir] (10 µM),0.113,108% (inactive)
CCCNC(=O)N1N=C(c2ccc(N)cc2)c2cc3c(cc2C1C)OCO3 (centres undefined) (10 µM),0.256,96.5% (inactive)
Cn1cc(CCn2cnc(-c3cnn(C)c3)c2-c2ccc(C#N)cc2)cn1 (10 µM),0.0344,97% (inactive)
Oc1ccc(Cl)cc1Cc1cc(Cl)ccc1O [dichlorophen] (10 µM),0.14,99.5% (inactive)
Cc1cc2sc(NC(=O)Cc3ccccc3)nc2cc1Cl (10 µM),0.407,76.5% (inactive)
Nc1nc2c(c(N3CCNCC3)n1)CCC1=C2[C@@H]2CCCC[C@@H]2O1 (10 µM),0.247,83.5% (inactive)
C[N+]1(C)CCCC(OC(=O)C(O)(c2ccccc2)c2ccccc2)C1 (centres undefined) [mepenzolate] (10 µM),0.047,105% (inactive)
COc1ccc(C2CC(c3c(O)cc(C)oc3=O)=NCCS2)c(OC)c1 (centres undefined) (10 µM),0.0127,101% (inactive)
c1ccc2[nH]c(-c3cscn3)nc2c1 [tiabendazole] (10 µM),0.157,111% (inactive)
Nc1nc2c(ccc3ccccc32)s1 (10 µM),-0.0747,102% (inactive)
Cc1sc2c(c1C)C(c1ccc(Cl)cc1)=N[C@@H](CC(=O)Nc1ccc(O)cc1)c1nnc(C)n1-2 (10 µM),-0.169,114% (inactive)
CCC[C@H](NC(=O)/C(C#N)=C/c1cccc(Br)n1)c1ccccc1 (0.833333 µM),0.143,108% (inactive)
